Data on 29 molecules can be found in PubChem BioAssay (EPA / NIEHS).

Results filed as inconclusive are left out. The source made the active and inactive calls. Rule for the calls, unless noted: active = hit-call score of the fitted dose curve at least 0.9, where 1 is the maximum; inactive = score below 0.9.

Test [1] in a line: ATG_NF_kB_CIS: Attagene CIS-FACTORIAL HepG2 Assay for human Nuclear Factor Kappa B (NF-kB) (AID 2282991). As to conditions: HepG2 Attagene cis-factorial NF-kB reporter mRNA; actives raise or lower the signal. In outline:
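Measures mRNA induction of an NF-kB-responsive cis-element reporter in HepG2 cells transfected with multiple reporter units, sampled 24 h post-dosing; quantified by fluorescence after RT-PCR and capillary electrophoresis, fitted for activation or inhibition against DMSO.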

Test [2] in a line: ATG_NRF2_ARE_CIS: Attagene CIS-FACTORIAL HepG2 Assay for human Nuclear Factor Erythroid 2 Related Factor 2 (NFR2) response to Antioxidant Response Elements (ARE) (AID 2282992).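 For AC50: reporter mRNA level measured by RT-PCR and capillary electrophoresis fluorescence.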 To be noted: HepG2 Attagene ARE/NRF2 reporter, transcription factor activity; actives raise or lower the signal. Summed up:
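HepG2 cells transiently transfected with multiplexed cis-regulated reporter transcription units measure endogenous transcription factor activity. Reporter mRNA at 24 h is quantified by RT-PCR, fluorescent labelling and capillary electrophoresis, with bidirectional fitting relative to DMSO.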

Test [3] can be described thus: ATG_Oct_MLP_CIS: Attagene CIS-FACTORIAL HepG2 Assay for human Octamer-Binding Transcription Factor (Oct) (AID 2282993). As to conditions: HepG2 Attagene cis-factorial Oct reporter, mRNA; actives raise or lower the signal. In outline:
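Readout is reporter transcript level from RT-PCR with fluorescent primer extension and capillary electrophoresis, fitted in both directions against DMSO. Transfected HepG2 reporter units report endogenous factor activity after 24 h dosing.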

Test [4] addresses Cellular tumor antigen p53 (Homo sapiens) (UniProt P04637). In words: ATG_p53_CIS: Attagene CIS-FACTORIAL HepG2 Assay for human p53 Transcription Factor (AID 2282994). To be noted: HepG2 p53 cis-element reporter, Attagene mRNA; actives raise or lower the signal. Summed up:
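HepG2 cells transiently transfected with multiplexed cis-regulated reporter transcription units read endogenous TF activity. After 24 h compound exposure, reporter mRNA was quantified by RT-PCR, fluorescent labelling, HpaI digestion and capillary electrophoresis; bidirectional fits versus DMSO baseline.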

The nature of test [5]: BSK_3C_TissueFactor: BioMAP Diversity Plus: 3C Assay for Tissue Factor Biomarker Activity (AID 2282997). To be noted: BioMAP 3C HUVEC, tissue factor biomarker readout; actives raise or lower the signal. In outline:
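Dosing of human umbilical vein endothelial cells preceded a 24 h incubation. Tissue Factor was then read by ELISA, with increases and decreases both scored relative to DMSO controls.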

Test [6] can be described thus: BSK_3C_uPAR: BioMAP Diversity Plus: 3C Assay for Urokinase-type plasminogen activator receptor (uPAR) Biomarker Activity (AID 2282998). To be noted: BioMAP 3C HUVEC, uPAR biomarker ELISA; actives raise or lower the signal. Summed up: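 Cell-surface uPAR on HUVEC (3C system) read by ELISA at 24 h post-treatment, with DMSO as baseline and fitting in both directions. Parallel cultures stained with SRB to flag overt cytotoxicity.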

A short description of test [7]: BSK_3C_VCAM1: BioMAP Diversity Plus: 3C Assay for Vascular cell adhesion molecule 1 (VCAM1) Biomarker Activity (AID 2282999). As to conditions: BioMAP 3C HUVEC, VCAM1 ELISA, cytokine-stimulated; actives raise or lower the signal. In outline: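 Endothelial cells from human umbilical vein are treated with test chemical. At 24 h, VCAM-1 is measured by ELISA, and responses in either direction are fitted relative to DMSO.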

Test [8] can be described thus: BSK_4H_Eotaxin3: BioMAP Diversity Plus: 4H Assay for Eotaxin 3 Biomarker Activity (AID 2283000).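 For outcome: CCL26 protein level quantified by ELISA in parallel with SRB cytotoxicity check.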 As to conditions: primary human endothelial cells (HUVEC); actives raise or lower the signal. Summed up: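 Human umbilical vein endothelial cells (BSK_4H system) dosed with test chemical; Eotaxin-3 (CCL26) measured by ELISA 24 h after dosing. Bidirectional curve fitting relative to DMSO negative control as baseline.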

The target of test [9] is human Peroxisome Proliferator-activated Receptor alpha (PPARa), PPARA (gene 5465) (UniProt Q07869). The experiment in a line: ATG_PPARa_TRANS: Attagene TRANS-FACTORIAL HepG2 Assay for human Peroxisome Proliferator-activated Receptor alpha (PPARa) (AID 2283001; active = hit-call score of the fitted dose curve at least 0.9, where 1 is the maximum;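 for AC50: potency for gain of reporter signal over DMSO so agonist or activator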). Summed up:
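Read-out is fluorescence of reporter cDNA fragments resolved by capillary electrophoresis after RT-PCR. Human HepG2 liver cells carried transfected PPARa-Gal4 chimera and GAL4-UAS reporter units, treated 24 h; activity scored as increase over DMSO.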

Test [10] has as its target human Peroxisome Proliferator-activated Receptor delta (PPARd), PPARD (gene 5467) (UniProt Q03181). In words: ATG_PPARd_TRANS: Attagene TRANS-FACTORIAL HepG2 Assay for human Peroxisome Proliferator-activated Receptor delta (PPARd) (AID 2283002; active = hit-call score of the fitted dose curve at least 0.9, where 1 is the maximum). Summed up:
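Cell-based TRANS reporter: HepG2, transient MRTU transfection, 24 h exposure. Readout = reporter mRNA (RT-PCR/CE, 6-FAM). Gain-of-signal fit vs DMSO control.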

human Peroxisome Proliferator-activated Receptor delta (PPARd), PPARD (gene 5467), sequence (Q03181 whole entry, looked up): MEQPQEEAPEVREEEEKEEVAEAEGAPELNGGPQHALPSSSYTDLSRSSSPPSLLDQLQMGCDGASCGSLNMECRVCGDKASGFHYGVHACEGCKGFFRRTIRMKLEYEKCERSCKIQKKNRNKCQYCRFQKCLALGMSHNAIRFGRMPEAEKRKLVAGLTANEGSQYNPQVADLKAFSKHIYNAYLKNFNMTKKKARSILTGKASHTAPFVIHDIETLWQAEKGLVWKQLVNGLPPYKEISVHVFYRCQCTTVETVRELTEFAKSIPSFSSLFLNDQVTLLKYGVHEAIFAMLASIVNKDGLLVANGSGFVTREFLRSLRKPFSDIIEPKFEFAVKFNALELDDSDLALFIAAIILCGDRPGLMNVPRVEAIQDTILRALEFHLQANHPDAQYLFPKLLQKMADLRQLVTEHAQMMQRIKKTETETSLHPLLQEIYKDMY
Cellular tumor antigen p53 (Homo sapiens), sequence (P04637 whole entry, looked up): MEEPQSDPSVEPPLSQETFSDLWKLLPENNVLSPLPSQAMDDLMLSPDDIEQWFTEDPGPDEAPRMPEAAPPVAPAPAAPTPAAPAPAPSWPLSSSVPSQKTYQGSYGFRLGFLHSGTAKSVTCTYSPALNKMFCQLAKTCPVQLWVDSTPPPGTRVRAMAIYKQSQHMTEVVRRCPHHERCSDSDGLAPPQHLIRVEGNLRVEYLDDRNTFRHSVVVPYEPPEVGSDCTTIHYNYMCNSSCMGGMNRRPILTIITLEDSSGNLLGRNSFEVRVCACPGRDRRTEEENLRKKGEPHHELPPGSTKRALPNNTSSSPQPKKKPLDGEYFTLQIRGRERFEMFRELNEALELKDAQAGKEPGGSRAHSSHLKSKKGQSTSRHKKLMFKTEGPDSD
human Peroxisome Proliferator-activated Receptor alpha (PPARa), PPARA (gene 5465), sequence (Q07869 whole entry, looked up, the tested form may be a part): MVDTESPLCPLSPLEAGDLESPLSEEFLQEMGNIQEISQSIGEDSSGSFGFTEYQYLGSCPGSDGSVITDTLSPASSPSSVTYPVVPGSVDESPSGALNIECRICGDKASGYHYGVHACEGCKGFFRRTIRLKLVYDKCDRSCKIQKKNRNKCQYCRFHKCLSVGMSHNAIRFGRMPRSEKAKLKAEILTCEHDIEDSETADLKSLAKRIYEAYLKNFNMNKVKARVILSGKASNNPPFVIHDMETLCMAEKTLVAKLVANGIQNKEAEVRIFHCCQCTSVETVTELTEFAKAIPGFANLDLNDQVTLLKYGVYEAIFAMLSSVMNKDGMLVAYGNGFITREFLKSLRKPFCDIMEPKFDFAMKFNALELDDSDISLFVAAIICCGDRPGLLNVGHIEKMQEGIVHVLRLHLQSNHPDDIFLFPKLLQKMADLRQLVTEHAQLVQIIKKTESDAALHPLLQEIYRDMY

Turning to `CCC[CH2][Sn]([Cl])([Cl])[CH2]CCC`, the AC50 in test [1] was 1.99 µM (active); in test [2], 0.315 µM (active); in test [3] it was 0.949 µM (active). In test [4], the call was inactive.

Take `BrCc1ccc(Br)cc1`: the molecule was called inactive in [1], in test [2], in test [3] and in test [4].

Turning to `CC(C)CP(=S)(S)CC(C)C`, the call in test [1], in [2], in test [3] and in test [4] was inactive.

`CCCCS(=O)(=O)Cl`: the molecule was classed as inactive in test [1], in test [2], in test [3] and in [4].

Consider `Cc1cccc(OP(=O)(Oc2cccc(C)c2)Oc2cccc(C)c2)c1`, for which the molecule was classed as inactive in [1], in test [3], in test [4], in test [5], in test [6] and in [7]. For the same molecule, in [8], the result was inactive. In [2], the AC50 is 21.9 µM (active).

Regarding `CC(C)(c1ccc(O)c(-c2ccccc2)c1)c1ccc(O)c(-c2ccccc2)c1`, the molecule was classed as inactive in test [1], in [3] and in test [4]. In [2], the AC50 was 4.64 µM (active).

With `CCC(C)(C#N)N=NC(C)(C#N)CC` (stereo not drawn), the call in test [1], in [2], in [3], in test [4], in [5] and in [6] was inactive. Moreover, the outcome in [7], in test [8] and in test [9] was inactive.

On to `CC(C)[C@H](C(=O)OC(C#N)c1cccc(Oc2ccccc2)c1)c1ccc(OC(F)F)cc1` (stereo partly drawn), for which the outcome in test [1], in test [2], in test [3] and in test [4] was inactive.

With `CC(O)(CS(=O)(=O)c1ccc(F)cc1)C(=O)Nc1ccc(C#N)c(C(F)(F)F)c1` (stereo not drawn), the molecule was called inactive in [1] and in test [4]. Besides, the figures for the AC50 in test [2] and in [3] were 94.5 µM (active) and 58 µM (active), respectively.

Take `ClCc1ccccc1CCl`: the AC50 in [1] is 25.1 µM (active); in test [2], 8.19 µM (active); in test [3], 21.2 µM (active); in [4], 50.7 µM (active).

Take `C1CN2CCN1CC2`: the molecule was classed as inactive in test [1] and in test [2].

With `c1ccc2c(c1)Oc1ccccc1O2`, the molecule was called inactive in [1], in test [3], in [4] and in [9]. The AC50 in test [2] is 35.4 µM (active).

As to `Nc1c(Oc2ccccc2)cc(O)c2c1C(=O)c1ccccc1C2=O`, the molecule was classed as inactive in test [1], in test [3], in test [4], in [5], in test [6] and in test [7]. Besides, the result in test [9] and in test [10] was inactive. The figures for the AC50 in [2] and in test [8] were 2.25 µM (active) and 10 µM (active), respectively.

Consider `CCOc1ccc(N)cc1`, for which the molecule was called inactive in test [1], in test [2], in test [3], in [4] and in test [9].

With `BrCCCCBr`, the molecule was classed as inactive in test [1], in [2], in test [3], in test [4] and in test [9].

Turning to `CN(N=O)C(N)=O`, the call in [1], in test [2], in test [3], in [4] and in [9] was inactive.

For the molecule `C#CCOC(=O)/C=C(C)/C=C/CC(C)CCCC(C)C` (stereo not drawn), the molecule was classed as inactive in test [1], in [4], in test [5], in test [7] and in test [10]. The AC50 in [2] is 57.3 µM (active); in test [3] it was 35.7 µM (active); in test [6], 33.5 µM (active); in [8], 20 µM (active); in test [9], 14.9 µM (active).

Regarding `CCNc1nc(NCC)nc(SC)n1`, the molecule was classed as inactive in [1], in test [2], in test [3], in test [4] and in [9].

Turning to `CCCCCCCCBr`, the result in test [1], in [2], in test [3], in [4] and in test [9] was inactive.

As to `O=C(Cc1ccccc1)OCCc1ccccc1`, the molecule was called inactive in [1], in [2], in [3], in test [4], in [5] and in test [6]. The result in [7], in test [8], in test [9] and in test [10] was inactive.

`Oc1cccc(-c2ccccc2)c1`: the molecule was called inactive in [1], in [3], in [4], in test [5], in test [9] and in test [10]. For the same molecule, the AC50 in test [2] was 100 µM (active); in test [6] it was 20 µM (active); in test [7], 37.1 µM (active); in [8], 20 µM (active).

For the molecule `C=CCCl`, the molecule was called inactive in [1], in test [2], in [3], in [4] and in test [9].

As to `CCN(CC)C(=O)C(Cl)=C(C)OP(=O)(OC)OC`, the outcome in [1], in test [3], in test [4], in test [5], in test [6] and in test [7] was inactive. Besides, the outcome in test [8] and in test [9] was inactive. For the same molecule, in [2], the AC50 is 38.6 µM (active).

In the case of `Brc1c(Br)c(Br)c(Oc2c(Br)c(Br)c(Br)c(Br)c2Br)c(Br)c1Br`, the molecule was classed as inactive in test [1], in test [2], in test [3], in test [4] and in [9].

As to `CCCCCCCCCCCCBr`, the call in test [1], in [3], in [4] and in test [9] was inactive. Further, the AC50 in test [2] was 55.7 µM (active).

As to `CCOP(=O)(OCC)OC(=CCl)c1ccc(Cl)cc1Cl`, the molecule was called inactive in [1], in [3], in test [4], in test [7] and in [10]. Also, the AC50 was 7.84 µM (active) in test [2], 20 µM (active) in test [5], 31.5 µM (active) in test [6] and 30.9 µM (active) in test [8].

Turning to `NC(=O)c1ccc(N)nc1`, the molecule was called inactive in [1], in test [2], in test [3], in test [4] and in test [9].

Take `O=S(=O)(c1ccc(Cl)cc1)c1cc(Cl)c(Cl)cc1Cl`: the molecule was called inactive in [1], in [3], in test [4], in test [5], in test [7] and in test [8]. In [10], the molecule was classed as inactive. The results for the AC50 in test [2] and in [6] were 10.4 µM (active) and 6.4 µM (active), respectively.

As to `O=C(NC(=O)c1c(F)cccc1F)Nc1cc(Cl)c(OC(F)(F)C(F)C(F)(F)F)cc1Cl` (stereo not drawn), the molecule was called inactive in test [1], in test [3], in [4] and in [9]. In addition, the AC50 in [2] was 73 µM (active).
